A selection: hits, their analogues and other compounds. The true share with any hit is near 2.9%.
proKLK7 act: activates the human kallikrein-7 zymogen; P49862; purified proKLK7, EDANS-DABCYL substrate fluorescence; 100% is mature enzyme control, 0% vehicle; activation, % at 7 µM; 0.9% of 370,000 active; AID 652039;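 active = activation above the mean of all tested compounds plus 3 SD, computed per campaign excluding outliers beyond control limits, cut at about 13% in these data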
ADAM17 inh: inhibits human ADAM17; recombinant ADAM17, EDANS/DABCYL FRET peptide cleavage; inhibition, % at 6.95 µM; 0.83% of 370,000 active;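 active = inhibition above the mean of compounds lying between control limits plus 3 SD, set per campaign, cut at about 8.5% in these data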;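 also: 0% = DMSO-only wells as the low control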
ADAM10 inh: inhibitors of human ADAM10. recombinant ADAM10, EDANS/DABCYL FRET peptide cleavage, 3 h. inhibition, % at 7 µM. 0.62% of 370,000 active. AID 720582;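 active = inhibition above a per-campaign cutoff equal to the mean of compounds falling between control-based bounds plus 3 SD, cut at about 20% in these data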;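 also: 0% = DMSO wells while the 100% control is not disclosed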
PLCg1 inh: inhibitors of human phospholipase C gamma1; P19174; purified PLC-gamma1, fluorogenic substrate, fluorescence; inhibition, % at 12.2 µM; 0.84% of 370,000 active; in the data active = inhibition above about 9.5%
PLCb3 inh: blocks human PLC-beta3 enzyme activity; Q01970; Purified PLC-beta3, fluorogenic substrate, fluorescence; inhibition, % at 12.2 µM; 0.18% of 370,000 active; AID 720704; in the data active = inhibition above about 11%;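 also: 0% = median of compound wells on plate and 100% = full blocker control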
Target sequence (Q01970 whole entry, looked up): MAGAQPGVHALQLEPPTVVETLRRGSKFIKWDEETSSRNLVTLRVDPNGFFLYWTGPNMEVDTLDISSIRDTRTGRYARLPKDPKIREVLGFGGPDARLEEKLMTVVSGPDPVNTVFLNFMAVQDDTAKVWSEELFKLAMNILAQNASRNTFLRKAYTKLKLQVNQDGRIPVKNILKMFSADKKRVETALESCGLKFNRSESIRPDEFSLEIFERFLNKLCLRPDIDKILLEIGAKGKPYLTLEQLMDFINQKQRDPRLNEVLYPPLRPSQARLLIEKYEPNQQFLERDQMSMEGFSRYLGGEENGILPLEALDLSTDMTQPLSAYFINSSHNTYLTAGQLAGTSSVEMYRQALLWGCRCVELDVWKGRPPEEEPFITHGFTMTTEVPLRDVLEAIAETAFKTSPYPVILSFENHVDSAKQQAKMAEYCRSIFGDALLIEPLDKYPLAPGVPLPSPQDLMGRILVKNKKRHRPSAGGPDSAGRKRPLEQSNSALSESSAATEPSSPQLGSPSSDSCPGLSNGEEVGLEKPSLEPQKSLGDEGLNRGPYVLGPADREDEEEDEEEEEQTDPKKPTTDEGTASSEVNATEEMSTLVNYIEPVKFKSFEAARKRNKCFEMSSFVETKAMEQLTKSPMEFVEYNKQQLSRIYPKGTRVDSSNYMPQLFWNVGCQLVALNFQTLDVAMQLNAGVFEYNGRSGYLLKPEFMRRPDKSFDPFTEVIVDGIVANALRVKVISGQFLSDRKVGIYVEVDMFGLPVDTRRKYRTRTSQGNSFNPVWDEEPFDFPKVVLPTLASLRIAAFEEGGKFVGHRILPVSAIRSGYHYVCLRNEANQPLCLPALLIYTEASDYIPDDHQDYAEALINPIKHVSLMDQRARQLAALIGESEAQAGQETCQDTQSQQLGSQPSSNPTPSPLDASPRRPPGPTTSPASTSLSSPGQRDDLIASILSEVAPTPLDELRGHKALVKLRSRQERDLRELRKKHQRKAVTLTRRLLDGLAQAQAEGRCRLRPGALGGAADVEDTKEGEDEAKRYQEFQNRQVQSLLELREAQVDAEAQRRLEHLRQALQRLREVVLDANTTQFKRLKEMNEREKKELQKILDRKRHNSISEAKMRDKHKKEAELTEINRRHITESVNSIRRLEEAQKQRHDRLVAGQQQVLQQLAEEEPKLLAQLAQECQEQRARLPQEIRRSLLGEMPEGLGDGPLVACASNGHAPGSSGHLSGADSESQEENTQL
KLK7 act conf: confirmation of human kallikrein-7 zymogen activators | 68% of 3,200 active | shares compounds with proKLK7 act | purified proKLK7, EDANS-DABCYL substrate fluorescence; scaled: vehicle 0, mature enzyme 100 | AID 686949 | activation, % at 7 µM;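 active = activation, as change over the incubation, above the mean of all tested compounds plus 3 SD, cut at about 13% in these data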
EDANS interfere: counter-screen for kallikrein-7 activators: EDANS-DABCYL optical interference; shares compounds with proKLK7 act; EDANS-DABCYL substrate fluorescence interference, no enzyme, 4 h; solvent 0%, active enzyme control 100%; activation, % at 7 µM; 80% of 3,200 active;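 active = activation above the all-compound mean plus 3 SD, ignoring values outside control-based bounds, cut at about 4.8% in these data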;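 also: value is the 4 h activation minus the activation read at time zero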
EDANS interf: EDANS fluorescence interference in dose response, no enzyme; 20% of 250 active; EC50, µM; shares compounds with proKLK7 act; EDANS-DABCYL peptide fluorescence interference; AID 720493;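 active = compounds that raise the fluorescence signal in this interference counterscreen, with EC50 at or below 10 µM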;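 also: intact quenched peptide substrate alone read at 355 nm excitation and 520 nm emission; signal is fluorescence gain from T0 to T4 after four hours at room temperature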
The depositor's hits bear a star; i = inactive; · = not tested or not shown; ! = repeats disagree.

SMILES	proKLK7 act	ADAM17 inh	ADAM10 inh	PLCg1 inh	PLCb3 inh	KLK7 act conf	EDANS interfere	others
CCCc1cc(=O)oc2cc(OCC(=O)N3CC[C@@]4(O)CCCC[C@H]4C3)ccc12	1	-49	-207	-10	-9	·	·
CC(C)Cn1c(-c2ccc(C#N)cc2)nc2c1c(=O)[nH]c(=O)n2CC(C)C	18*	-315	i	-262	-309	-9	-11
N#CCSc1ccc2nc(-c3ccccc3)cn2n1	16*	-349	i	-358	i	32*	32*
COc1cccc(NC(=O)Nc2c(-c3ccc(C)cc3)nc3ncccn23)c1	-3	-66	-259	-299	-368	·	·
CCCOc1ccc2c(=O)c(N3C(=O)c4ccccc4C3=O)c(C)oc2c1	-1	-15	-48	-32	-46	·	·
CCc1ccc(/C=C2\Oc3c(ccc(O)c3CN3CCN(C)CC3)C2=O)cc1	58*	-45	-90	i	i	17*	37*
O=C(Nc1ccccc1C(=O)N1CCCC1)c1ccccc1	-1	-4	-6	0	-1	·	·
CC(C#N)(NC(=O)COC(=O)c1ccccc1NCCO)C1CC1 (stereo not drawn)	19*	i	i	i	i	25*	34*
COc1ccc2[nH]c3c(c2c1)CCN[C@]31C(=O)N(C)c2ccc(Br)cc21	0	0	4	0	-1	·	·
Cc1ccc(S(=O)(=O)NC(C(=O)Oc2ccc3c(C(F)(F)F)cc(=O)oc3c2)c2ccccc2)cc1 (stereo not drawn)	48*	i	i	i	i	55*	73*
N#Cc1nc(-c2cccs2)oc1NCCCN1CCOCC1	42*	i	i	i	i	78*	78*
CCOC(=O)c1cc2c(=O)n3ccccc3nc2n(Cc2ccco2)c1=NC(=O)c1ccc(OC)cc1	13*	i	i	i	i	105*	104*
Cc1ccc(S(=O)(=O)N2CCN(C(=O)CSc3ccc(Cl)cc3)CC2)cc1	0	1	11	4	3	·	·
CC(C)(C)OC(=O)N(Cc1ccccc1)Cc1ccccc1OCc1cccc(NC(=O)C2CCC2)c1	0	-3	-8	0	-1	·	·
N#Cc1ccc(Cn2ccc3ccc(-c4ccc5ccn(C(=O)c6ccccc6)c5c4)cc32)cc1	-2	-6	-24	-48	-68	·	·
COc1ccc(/C=N/NC(=O)C2C(C=C(Cl)Cl)C2(C)C)c(OC)c1 (stereo not drawn)	-1	0	13	1	-4	·	·
CCC1Cc2c(nc(N)c3c(N)nc(N4CCOCC4)c(C#N)c23)O1 (stereo not drawn)	19*	-127	-379	i	i	-16	-24
COc1ccc(-c2cc(C(=O)NCc3ccco3)c3ccccc3n2)cc1	-31	-170	-419	i	i	·	·
Cc1cc2c(nc1C)CCCN2Cc1ccccn1	15*	-39	-148	-97	-125	-4	-7
O=C(CSc1nccc(=O)[nH]1)NC1CCCCCC1	61*	-2	-3	-2	-1	0	0
FC(F)(F)c1cc(CNC2CCC23CCC(c2ccccc2)CC3)ccc1Cl (stereo not drawn)	·	-6	-7	-2	-2	·	·
COC(=O)c1ccc(C(=O)OC)c(NC(=O)Oc2ccccc2)c1	38*	i	i	i	i	75*	75*
CN(Cc1ccccc1)S(=O)(=O)c1cccc(C(=O)OCC2CCCCC2)c1	0	-2	-1	1	-1	·	·
Cc1c(O)c(CN2CCCC2)cc2c3c(c(=O)oc12)CCC3	70*	i	i	i	i	67*	65*
CCn1c(/C=C/c2cc[n+](C)cc2)nc2ccccc21	57*	-127	-332	i	i	59*	62*
SMILES	proKLK7 act	ADAM17 inh	ADAM10 inh	PLCg1 inh	PLCb3 inh	KLK7 act conf	EDANS interfere	others
COc1ccccc1OCC(=O)Nc1oc(-c2ccccc2)c(-c2ccccc2)c1C#N	-1	3	4	-18	-22	·	·
Cc1ccc(C2C=C(c3ccccc3OC(F)F)Nc3ncnn32)cc1 (stereo not drawn)	18*	-150	-444	i	i	76*	80*
CC(C)(O)C#Cc1ccc(N2C(c3ccsc3)=Cc3ccc(F)cc3C2c2c[nH]c3ccccc23)cc1 (stereo not drawn)	0	-6	-15	-14	-15	·	·
CCN(CC)CCNS(=O)(=O)c1ccc2c3c(cccc13)C(=O)N2	100*	-377	i	i	i	58*	70*
CCOC(=O)CC1(CC(=O)OCC)NC(=O)c2c(C)sc(C(=O)OCC)c2N1	13*	-190	i	-310	-350	4	4.3*
Cc1oc2c(C)c(O)ccc2c(=O)c1N1C(=O)c2ccccc2C1=O	69*	-28	-103	-51	-61	99*	103*
CCN(CC)C(=O)CC(c1cc(OC)c(OC)c(OC)c1)c1c(OC)cc(OC)c2c(-c3ccccc3)cc(=O)oc12 (stereo not drawn)	0	2	12	-12	-21	·	·
O=C(Nc1c(-c2ccccc2)nc2ncccn12)c1ccc(F)cc1	14*	-86	-298	-265	-325	12	11*
Nc1ccc2ncccc2c1N	0	2	-4	-37	-42	·	·
Nc1ncnc2c1ncn2[C@@H]1O[C@H](C(=O)N[C@@H](CCc2ccccc2)C(=O)N2CCN(CC(=O)N3CCCC3)CC2)[C@@H](O)[C@H]1O	0	-6	-14	1	1	·	·
CN(C)c1ccc(/C=N\NC(=O)c2cccc(S(=O)(=O)N(C)C)c2)cc1	1	5	2	-103	-152	·	·
COP(=O)(OC)C(NC(=O)OCc1ccccc1)C(C)C (stereo not drawn)	0	-2	0	2	4	·	·
COc1ccc(OC(=O)c2cccc([N+](=O)[O-])c2)c(C(=O)/C=C/c2cccs2)c1	25*	-6	-12	-27	-50	20*	15*	EDANS interf=i
Cn1c(C(=O)NC2CCCCC2)cc2c(=O)n3ccccc3nc21	83*	i	i	i	i	81*	75*
Cc1ccc(S(=O)(=O)c2c(N)n(NC(=O)c3ccco3)c3nc4ccccc4nc23)cc1	46*	-367	i	-331	-443	4	6.0*
CC[C@]12c3[nH]c4cc(-c5ccco5)ccc4c3CCN1C(=O)[C@@H](CC(=O)NCCC1=CCCCC1)C[C@@H]2C(=O)N1CCN(C(=O)C2CC2)CC1	30*	-150	-478	i	i	14*	17*
COc1ccc(-c2cc(C(=O)OCC(=O)N(C)C)c3ccccc3n2)cc1	50*	-55	-180	i	i	39*	43*

From PubChem
